Drawing on PubChem BioAssay AID1159580 (chemical genetic matrix, 2015), this text covers normalized growth for two compounds.

The test in a line: chemical genetic growth profiling, strain panel (AID 1159580).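 Also: tested at 20 µM; growth read once vehicle control cultures reached saturation at 30 °C; 1 = growth at the plate median or of vehicle wells; lower values mean less growth of the strain.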 The following applies: S. cerevisiae deletion strains, growth OD.
The mark [1] stands for this setting: locus YAL040C, strain CLN3, stronger effect = lower value.
The mark [2] stands for this setting: locus YCL061C, strain MRC1 (second series), stronger effect = lower value.
Setting [3] is: locus YDR363W, strain ESC2, stronger effect = lower value.
The mark [4] stands for this setting: locus YER002W, strain NOP16, stronger effect = lower value.
The mark [5] stands for this setting: locus YGR078C, strain PAC10, stronger effect = lower value.
Setting [6] is: locus YMR263W, strain SAP30, stronger effect = lower value.
The mark [7] stands for this setting: locus YMR307W, strain GAS1, stronger effect = lower value.
Where [8] appears, read: locus YNL175C, strain NOP13, stronger effect = lower value.
[9] abbreviates: locus YNL197C, strain WHI3, stronger effect = lower value.
[10] abbreviates: locus YNL224C, strain SQS1, stronger effect = lower value.
Setting [11] is: locus YOR083W, strain WHI5 (second series), stronger effect = lower value.
Where [12] appears, read: locus YPL241C, strain CIN2, stronger effect = lower value.

Out of some 5,500 compounds screened, about 2,000 (36%) were called active. Another 18% or so got no clear call; they are omitted. This is one part of the list. Values without a mark were called inactive. Rule as the data show it: active = normalized growth mostly below about 0.91 (no sharp cut-off); inconclusive = no clear call, values can overlap the other calls; inactive = mostly above about 0.92.

As to `CN1C2CCC1CC(OC(=O)c1cc(Cl)cc(Cl)c1)C2` (centres undefined), the normalized growth was 1 under setting [1]; 1 under setting [2]; 0.99 under setting [3]; 0.997 under setting [4]; 1.01 under setting [5]; 0.997 (locus YJR075W, strain HOC1, stronger effect = lower value). Moreover, the normalized growth by setting is: under setting [6], 0.999; under setting [7], 1; under setting [8], 1.01; under setting [9], 1.01; under setting [10], 1.03; (locus YNL322C, strain KRE1, stronger effect = lower value) 0.996. Besides, the normalized growth under setting [11] was 1.01 and the normalized growth under setting [12] is 1.
For `CN1C2CCC1CC(OC(c1ccccc1)c1ccc(Cl)cc1)C2` (centres undefined), the normalized growth is 1.01 under setting [1]; 1 under setting [2]; 0.997 (locus YDR150W, strain NUM1, stronger effect = lower value); 0.958 under setting [3]; 1.04 under setting [4]; 1.02 under setting [5]. The normalized growth by setting is: (locus YGR229C, strain SMI1, stronger effect = lower value) 0.844 (active); under setting [6], 0.997; under setting [7], 0.994; (locus YNL153C, strain GIM3, stronger effect = lower value) 0.987; under setting [8], 1.04; under setting [9], 1.03. Besides, the normalized growth was 1.05 under setting [10], 1.01 under setting [11] and 0.993 under setting [12].
